aSyn 5UTR act: Activators working through SNCA 5'UTR binding (MLPCN); 7.1% of 300,000 active; alpha-synuclein 5'UTR reporter, activators screen; activity score, % (tested at 7.5 µM), hits read low; in the data active = activity score below about -60%
* marks the source's active call; other numbers are inactive results. The list is a sample of the results.

SMILES	aSyn 5UTR act
Cc1cc(/C(N)=N/OC(=O)c2cccc(Cl)c2)no1	-193*
CC(=O)c1cc2c(cc1NC(=O)CSc1nc3ccccc3o1)OCO2	-154*
CCc1ccccc1NC(=O)c1cc(-c2cccs2)on1	-125*
Nn1c(CSc2ccccn2)nc2ccccc2c1=O	-123*
COc1ccc(-c2csc(NC(=O)c3ccccc3NS(=O)(=O)c3ccc(F)c(F)c3)n2)cc1	74
Cc1cnc(NC(=O)C2COc3ccccc3O2)s1 (centres undefined)	71
Clc1ccc(-n2ncc3c(NCc4ccccn4)ncnc32)cc1	-123*
Cc1ccc(-c2nnc(N(C)C(=O)c3cccnc3)s2)cc1	-76*
Cc1cccc(-n2ncc3c(NCc4ccccc4)ncnc32)c1	-140*
CCN1CCN(Cc2ccc(NC(=O)Nc3ccccc3OC)cc2)CC1	-141*
Cc1cc(NC(=O)C(C)C)ncc1NC(=O)c1ccccn1	-88*
CCOc1ccc(-c2ccc(/C=C3/C(=N)N4C=CSC4=NC3=O)o2)c([N+](=O)[O-])c1	-72*
COC(=O)C(C(=O)OC)c1ccc(NC(=O)c2cccc(Cl)c2)cc1	-90*
O=C(NN=C1C2CC3CC(C2)CC1C3)c1cccs1	-87*
Cc1c2c(nc3ccccc13)CCC(C(C)(C)C)C2 (centres undefined)	-116*
Oc1ccc(CN2CCC(Cc3ccccc3)CC2)c2cccnc12	105
CCN(CC)S(=O)(=O)c1cccc(C(=O)Oc2cccc(NC(=O)c3cccs3)c2)c1	-66*
CC(=O)Nc1ccc2c(c1)ncn2-c1ccccc1	-110*
Cc1cc(C)c2c(N)c(-c3nc4ccccc4[nH]3)sc2n1	-131*
O=C(/C=C/c1ccc2c(c1)OCO2)Nc1nc(-c2ccc(F)cc2)cs1	-62*
COc1ccc(-c2c(C#N)c(N)nc(Sc3ccc(Cl)cc3)c2C#N)cc1	57
COc1ccc(N=C(C)C2=C(O)COC2=O)cc1	-93*
COc1ccc(C=Nc2cccnc2N)cc1	-67*
COc1ccc(C2=NN(S(C)(=O)=O)C(c3ccc4nccnc4c3)C2)cc1 (centres undefined)	-150*
Cc1ccnc(N2CCN(C(=O)CSc3nc4ccccc4nc3N3CCC(C)CC3)CC2)c1	-80*
SMILES	aSyn 5UTR act
COC(=O)c1c(-c2ccncc2)csc1NC(=O)c1ccoc1C	-120*
N#CCc1ccc(C(=O)c2ccccc2)s1	-70*
N/C(=N\O)c1ccc(N2CCN(c3ncccc3C(F)(F)F)CC2)nc1	-98*
C=CCn1c(-c2ccc(OC)cc2)nc2ccccc21	-73*
N=C1C(c2nc3ccccc3[nH]2)=C(O)CN1C1CCCCC1	-116*
CC(C)c1ccc(/C=C/C2=NNC(=O)CC2)cc1	87
CC1(C)Cc2c(c(N3CCOCC3)nc3sc4c(NCc5ccccc5)nnnc4c23)CS1	68
O=C(O)c1ccccc1OCc1nc2ccccc2s1	-146*
c1ccc2oc(SCc3nc4ccccc4s3)nc2c1	-149*
O=C(NCCc1ccccc1)c1ccccc1NC(=O)C1CCCCC1C(=O)O (centres undefined)	-146*
Cc1c(C)n(CCc2ccccc2)c2ncnc(NCCO)c12	-146*
COc1ccc(C(=O)CC(=O)c2ccccc2)cc1	-125*
CC(=O)c1ccc(S(=O)(=O)N(Cc2cc3cc4c(cc3[nH]c2=O)OCCO4)CC2CCCO2)cc1 (centres undefined)	-180*
O=C(Nc1cc(F)c(Br)cc1F)c1ccc(Cl)cc1	-152*
Cn1cnc2cc(NC(=O)c3cccs3)ccc21	-97*
Cc1nc(-c2ccccc2)nn1-c1ccc([N+](=O)[O-])cc1	-87*
O=C1C(=O)c2c(C(=O)c3ccccc3)coc2-c2ccccc21	-105*
Nc1nonc1-c1noc(CCCN2C(=O)c3ccccc3C2=O)n1	-108*
COc1ccc(-c2cc(C(=O)N3CCCC3)no2)cc1OC	-123*
Cc1ccc(F)cc1NC(=O)c1sc2ncn(CC(=O)N3CCN(c4ccccn4)CC3)c(=O)c2c1C	-89*
COc1ccc(C)cc1NC(=O)c1nnn(Cc2cccc(C(F)(F)F)c2)c1N	55
CN(C)S(=O)(=O)c1ccc(C(=O)NCCSc2ccccc2)cc1	-115*
Cc1csc(NC(=O)c2cc3c(s2)CCCCC3)n1	92
O=C(Nc1ccc(N2CCOCC2)c(Cl)c1)c1ccco1	-69*
CC(C)C[C@@H](CSc1ccccc1)N1CCN(CC(C)C)CCC1=O	-175*
SMILES	aSyn 5UTR act
Clc1cccc(N/N=C/c2ccc(N3CCOCC3)s2)c1	-167*
CCCc1cc(C(=O)N/N=C/c2cccn2C)cs1	-72*
CCCC(NC(=O)CCl)c1ccccc1 (centres undefined)	-72*
CCc1nnc(NC(=O)CSc2nc3c(cc2C#N)CCC3)s1	-159*
CCOC(=O)C1=C(N)n2c(s/c(=C\c3cccnc3)c2=O)=C(C(=O)OC)C1c1cccnc1 (centres undefined)	-66*
O=C(Cn1cc(SCc2ccc(Cl)cc2)c2ccccc21)N1CCOCC1	-90*
Cc1ccc(/C=N/Nc2ccc(Cl)nn2)cc1	-151*
C/C(=N\NC(=O)c1nn(C)c(C)c1Br)c1ccc(NC(=O)c2ccoc2C)cc1	-115*
Cc1ccccc1-c1nc(-c2cccnc2)no1	-227*

Assay outcomes: PubChem BioAssay, Broad Institute
